Source: PubChem BioAssay
JMJD2E inh = blocks human JMJD2E demethylase activity | JMJD2E catalytic domain, FDH-coupled NADH fluorescence (FDH is formaldehyde dehydrogenase) | Potency, µM (top dose mostly 57.1 µM), for inactives: at the highest dose activity change, negative = inhibition, actives largely listed as inhibitors | 1.6% of 230,000 active | AID 2147;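 also: 0% = wells with enzyme and -100% = buffer wells without enzyme; nearly all actives have a fitted effect of over 50% in size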
Target sequence (B2RXH2 1-337 limits assumed): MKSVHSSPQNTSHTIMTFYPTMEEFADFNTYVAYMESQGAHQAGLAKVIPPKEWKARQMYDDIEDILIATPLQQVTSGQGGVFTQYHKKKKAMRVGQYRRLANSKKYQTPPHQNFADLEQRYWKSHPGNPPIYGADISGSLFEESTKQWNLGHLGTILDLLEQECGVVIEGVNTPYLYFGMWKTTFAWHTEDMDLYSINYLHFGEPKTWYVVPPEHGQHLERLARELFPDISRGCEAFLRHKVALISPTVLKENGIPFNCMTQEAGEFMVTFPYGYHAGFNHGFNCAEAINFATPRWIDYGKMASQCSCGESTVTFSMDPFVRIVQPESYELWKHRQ
HTT aggregate = mutant huntingtin aggregation inhibition; PC12 HttQ103-GFP aggregates, Acumen cytometry, 40 h; Potency, µM (titrated, usually from 46.1 µM), inactives show at the highest dose activity change, negative = inhibition, most hits filed as inhibitors; 1.1% of 220,000 active; AID 1688; active = well fitted curve in the direction sought with a large enough effect; inconclusive = small, poorly fitted or top-dose-only effect, or another doubt; inactive = no such curve, though single readings can be large; an effect the other way counts as inactive or inconclusive; also: % is scaled to controls: 0 for no effect and ±100 for the full control effect; nearly all actives have a fitted effect of over 60% in size
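Ecdysone-promoter PC12 model expressing HTT exon 1 Q103 fused to GFP, induced by tebufenozide at 100 nM final. Compounds titrated; aggregates sized 1–25 µm scored on a 488 nm laser cytometer.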
HPGD block = HPGD (human) dehydrogenase inhibition. purified HPGD, NADH fluorescence kinetic, PGE2 substrate. Potency, µM, inactives show at the highest dose activity change, negative = inhibition, most hits filed as inhibitors. 4.3% of 150,000 active. AID 894; also: % is scaled to controls: 0 for no effect and ±100 for the full control effect
Target sequence (P15428 whole entry, looked up): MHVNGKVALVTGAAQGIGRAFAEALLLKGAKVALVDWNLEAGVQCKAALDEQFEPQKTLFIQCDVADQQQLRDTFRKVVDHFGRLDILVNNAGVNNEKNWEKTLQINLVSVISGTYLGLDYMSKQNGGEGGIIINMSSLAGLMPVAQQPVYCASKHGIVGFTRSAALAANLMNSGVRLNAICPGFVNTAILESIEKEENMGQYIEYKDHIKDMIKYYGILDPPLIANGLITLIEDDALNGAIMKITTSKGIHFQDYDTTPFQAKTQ
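NADH formation kinetics: reaction with 30 uM PGE2 and 1 mM NAD+ (final), 20 nM enzyme, Tris-HCl pH 8 with Tween 20, after 15 min compound preincubation at room temperature. Fluorescence change, last versus first of five reads.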
HTT ATP protect = Huntington cell model cytoprotection by ATP luminescence | PC12 HTT-Q103 induced, cytoprotection, ATP luminescence, 40 h | Potency, µM (top dose mostly 56.4 µM), inactives show cytoprotection (ATP increase), hits mostly activators | 0.14% of 230,000 active | AID 1471; active = well fitted curve in the direction sought with a large enough effect; inconclusive = small, poorly fitted or top-dose-only effect, or another doubt; inactive = no such curve, though single readings can be large; an effect the other way counts as inactive or inconclusive; also: % of control where 0% means no effect; nearly all actives have a fitted effect of over 45% in size
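ATP quantification (ATPlite) reports survival of PC12 cells in which tebufenozide, 100 nM final, switches on Htt exon 1 with 103 glutamines linked to GFP; compounds are titrated.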
LMNA splice mod = changes lamin A minigene splicing in HeLa cells. 0.01% of 200,000 active. Potency, µM (highest dose often 46.1 µM), without a hit: at the highest dose ratio change, negative = inhibition, usual class: inhibitors. AID 1487. HeLa LMNA splicing GFP/RFP minigene ratio, 48 h; active = well fitted inhibition curve with a large enough effect in the signal ratio, with a control signal flat, not every such curve was filed as active; inconclusive = small, poorly fitted or top-dose-only effect, or effect the other way, or a change in a side signal; the % refers to the signal ratio; also: % is scaled to controls: 0 for no effect and ±100 for the full control effect
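S3 HeLa stable clones carrying a lamin A-EGFP splicing minigene plus DsRed2 were seeded at 600 cells/well in Opti-MEM with 2% FBS, pin-dosed and incubated 48 h at 37°C. Acumen cytometry (488 nm) gave the GFP/RFP total-intensity ratio.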
ALDH1A1 inh = inhibitors of human aldehyde dehydrogenase 1A1 | AID 1030 | 7.3% of 220,000 active | P00352 | Purified ALDH1A1, NADH fluorescence, propionaldehyde substrate | Potency, µM (titrated, usually from 75.3 µM), for the others: at the top dose activity, negative = inhibition, usual class: inhibitors;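 also: plate controls were no enzyme wells and a reference inhibitor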
The depositor's hits bear a star; ? = inconclusive; . = not tested or not shown; ! = not active in a repeat; [ ] = dose if it differs, or a comment. Most compounds without a hit are left out; they make up all but 9.2% or so of the library. Unless noted, calls follow the shape of the dose curve; as a rule, active = well fitted inhibition curve with a large enough effect (not every such curve was filed as active); inconclusive = small, poorly fitted or top-dose-only effect, or another doubt; inactive = no such curve, though single readings can be large or run the other way. Potency is read from the fitted curve at half-maximal effect.

SMILES | JMJD2E inh | HTT aggregate | HPGD block | HTT ATP protect | LMNA splice mod | ALDH1A1 inh
Cc1c(/C=N/NC(=O)c2sc3ccccc3c2Cl)cnn1C | -5% | -26% | -20% | -23% | 4% | 20µM*
CC(=O)NC[C@@H]1CN(c2ccc(N3CCOCC3)c(F)c2)C(=O)O1 | . | -16% | . | ? | 0% | .
CC(=O)OCC1(C)CN(c2ccccc2)NC1=O (stereo not given) | -8% | -1% | . | -32% | . | 10µM*
CC(C)(C)c1[nH]nc2c1C(c1ccc(OC(=O)c3ccco3)cc1)C(C#N)=C(N)O2 (stereo not given) | -7% | 6% | -17% | 4% | 15% | 4.5µM*
CCN1C(=O)c2cccc3c(S(=O)(=O)Nc4ccccc4OC)ccc1c23 | -1% | 4% | -9% | -21% | ? | 4.5µM*
COc1ccc(CN2C(=O)c3cccnc3C2Nc2cc(Cl)c(OC)cc2OC)cc1 (stereo not given) | 16µM* | 0% | -27% | -28% | 2% | ?
O=C(c1ccc(NS(=O)(=O)c2cccs2)cc1)N1CCCCC1 | 5% | 0% | 11µM* | -16%[10 µM] | ? | ?
O=C(c1csc2ccccc12)N1CCCCCC1 | 10% | ? | 0.013µM* | -30% | ? | 0%
O=C(O)CC(c1cccc2ccccc12)N1Cc2ccccc2C1=O (stereo not given) | 0% | -15%[9.22 µM] | . | -39% | . | 5%
COc1ccc(-n2c(C)cc(C=O)c2C)cc1Cl | -8% | 5% | 18µM* | -22% | 6% | 1µM*
CSc1ccc(S(=O)(=O)Nc2ccc(S(=O)(=O)Nc3ccc(C)cc3)cc2)cc1 | -8% | 4% | -6% | 6% | -6% | 8.9µM*
O=C(c1cccc2c1-c1ccccc1/C2=N/O)N1CCCCC1 | 8% | 11µM* | -1% | 6% | ? | ?
COc1ccc2[nH]c(C)c(C(=O)CN3CCOCC3)c2c1 | 4% | -8% | -16% | -11% | -6% | ?
CCOC(=O)C1=C(C)OC(N)=C(C#N)C1c1cc(F)ccc1F (stereo not given) | 5% | 9% | -10% | ? | 0% | 8%
CC(NC(=O)c1c(Cl)cnn1C)C1CCCO1 (stereo not given) | -4% | -21%[9.22 µM] | . | -10%[10 µM] | . | .
Cc1ccc(-n2nnnc2SCC(=O)c2ccc3c(c2)NC(=O)CO3)c(C)c1 | -7% | 1% | -11% | -1% | 0% | ?
COC(=O)c1c(-c2cccc(OC)c2)csc1N | -16% | 3% | -19% | 3%[10 µM] | ? | 25µM*
C=CCn1c(=S)[nH]c2sccc2c1=O | ? | 1% | . | -14% | 8%[46 µM] | 32µM*
CC(C)CCN1CCN(Cc2ccc(Sc3nncn3C)o2)CC1CCO (stereo not given) | -2% | 0%[9.22 µM] | . | 0%[10 µM] | . | 6%
[O-][n+]1c2c(c3c4non(O)c4ccc31)CCCC2 | 2% | ? | 7.9µM* | -41% | ? | -12%
Cc1oc(-c2cccc(Br)c2)[n+]([O-])c1C | -24% | 0% | . | -9% | . | ?
CN(C)CCN(Cc1ccccc1)c1ccccn1 | 32µM*! | 10% | -5% | -3% | ? | 2%
COC(=O)c1c(NC(C)=O)sc2c1CCCCC2 | 3% | 0% | 28µM* | -17%[10 µM] | 13% | 16µM*
COc1ccc2cc(C(c3nnnn3CCc3ccccc3)N3CCCC(C)C3)c(=O)[nH]c2c1 (stereo not given) | ? | 8% | -9% | 7% | 0% | 32µM*
CN(C)Cc1ccccc1-c1nc(NCc2cccs2)c2ccccc2n1 | . | . | . | -28% | ? | 2%
SMILES | JMJD2E inh | HTT aggregate | HPGD block | HTT ATP protect | LMNA splice mod | ALDH1A1 inh
Cc1cc(Cl)ccc1NNC(=O)c1c(C)noc1C | -9% | 1%[9.22 µM] | . | -8%[10 µM] | ? | ?
CCSc1nnc(CSc2ncccn2)n1C | 6% | 8% | . | 3% | 9%[46 µM] | ?
C[C@@]12C=Cc3occc3C1CC[C@@]13C[C@@H](CCC12)[C@@](O)(CO)C3 (stereo not given in full) | . | . | -5% | -70% | . | 1.4µM*
O=C(c1ccccc1)N1CCN(c2ccc([N+](=O)[O-])c(NCc3cccnc3)c2)CC1 | 9% | 4% | -10% | 22%[10 µM] | 0% | 11µM*
Oc1c(C(c2ccccn2)N2CCC(Cc3ccccc3)CC2)cc(Cl)c2cccnc12 (stereo not given) | ? | ? | . | -104% | . | 5.6µM*
CCOc1ccccc1Nc1sc(C(=O)c2ccc(Cl)cc2)c(N)c1S(=O)(=O)c1ccccc1 | . | . | . | . | 1%[46 µM] | .
Cc1ccc(/C=N/n2c(-c3ccco3)n[nH]c2=S)s1 | 5% | 6% | 13µM* | 3%[10 µM] | -12% | 11µM*
COc1cc(OC)cc(C(=O)NCC(=O)OCC(=O)/C=C2/N(C)c3ccccc3C2(C)C)c1 | ? | -25% | . | -37% | . | ?
CCOc1cc(NC(=S)Nc2cccc(OC)c2)c(OCC)cc1NC(=O)c1ccc(C)cc1 | -7% | -6% | -18% | -23% | 11% | ?
O=c1c2ccccc2c(C=Nc2ccccc2O)c(O)n1-c1nccs1 | -4% | -15%[9.22 µM] | . | -13%[10 µM] | . | .
Cc1nn(-c2ccccc2)c2c1C1(C(=O)N3c4c(cccc41)C(C)CC3(C)C)C(C#N)=C(N)O2 (stereo not given) | ? | ? | -27% | 26% | -8% | 0.25µM*
O=C(c1ccco1)N1CCC2(CCCN(c3ccccn3)C2)CC1 | . | . | -27% | -20% | . | ?
CN(Cc1ccco1)c1ccnc(-c2cccc(NS(C)(=O)=O)c2)n1 | -5% | . | -17% | -46% | ? | -8%
Cc1ccc(C(=O)Nc2nnc(COc3ccccc3)s2)cc1 | 1% | -1%[9.22 µM] | . | -20%[10 µM] | 8%[46 µM] | ?
CCN(CC)CCOC(=O)c1ccc(NC(=O)c2ccc(Cl)c(S(=O)(=O)N3CCCCCC3)c2)cc1 | 2% | 1% | . | -4%[10 µM] | ? | ?
COc1ccccc1-n1cnnc1SCC(=O)c1c[nH]c2ccccc12 | -7% | 4% | -14% | -20%[10 µM] | -10% | 10µM*
Cc1ccc(NC(=S)NCCc2ccccc2)nc1 | -21% | 0% | . | . | ? | 10µM*
CC(C)Cc1nc2oc3c(N4CCN(CCO)CC4)ncnc3c2c2c1CCCC2 | -9% | 1% | -11% | -7%[10 µM] | -17% | 7.9µM*
CCn1c(SCC(=O)c2ccc3c(c2)Cc2ccccc2-3)nnc1-c1ccc(N)cc1 | -6% | -4% | -7% | 3% | 13% | -5%
Cc1ccc(C(=O)NCc2ccco2)cc1Br | 13% | -22% | -30% | 16%[10 µM] | 0% | ?
COC(C[C@@H](O)[C@@H](C)[C@H](O)COCc1ccccc1)OC | 10% | -32%[9.22 µM] | . | -4%[10 µM] | . | .
CNC/C(Cl)=N/S(=O)(=O)c1ccc(C)cc1 | . | . | 0% | 28%[10 µM] | . | ?
O=C(Nc1ccc2c(c1)OCO2)c1ccc(Cl)s1 | 5% | -6% | 16µM* | -58% | -5% | ?
